PubChem BioAssay (NCATS)
Inconclusive results are not listed. Activity calls are given as the source filed them. Unless noted, calls follow the shape of the dose curve; as a rule, active = well fitted curve in the direction sought with a large enough effect; inconclusive = small, poorly fitted or top-dose-only effect, or another doubt; inactive = no such curve, though single readings can be large; an effect the other way counts as inactive or inconclusive.

Tests used:
[1] = Cell Viability - BJ (AID 421; calls by dose curve;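 also: potency is read from the fitted curve at half-maximal effect; cells exposed to compound for 40 hours at 37 °C before readout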); settings: BJ fibroblast viability, qHTS
In short: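 Cytotoxicity as drop in intracellular ATP (CellTiter-Glo, 20 min RT) after 40 hr compound exposure of BJ fibroblasts at 37 °C. Titrations scaled between DMSO and 100 uM tamoxifen, Hill-fitted for AC50.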

[2] = Cell Viability - Jurkat (AID 426;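 active = dose-dependent loss of cell ATP signal giving a full or clear fitted curve, ranked by lower potency value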; also: potency is read from the fitted curve at half-maximal effect); settings: qHTS
In short: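 Jurkat (clone E6-1, human T-cell leukemia) cells, 5000/well in complete medium, were exposed to compound for 40 hr at 37 °C. Viability was read as intracellular ATP by CellTiter-Glo luminescence; AC50 came from Hill fits of concentration-response data.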

[3] = Cell Viability - Hek293 (AID 427;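 active = compounds whose dose-response curve shows a full or clear partial loss of cell viability, called from curve shape rather than a numeric limit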;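 also: potency is read from the fitted curve at half-maximal effect; cells exposed to compound for 40 hours at 37 °C before reading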); settings: qHTS
In short: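 Luminescent ATP content (CellTiter-Glo, 20 min at room temperature) was measured after a 40 hr, 37 °C compound exposure of HEK293 cells. AC50 values came from Hill-equation fits of qHTS concentration-response data normalized to DMSO and 100 uM tamoxifen.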

[4] = Cell Viability - HepG2 (AID 433; calls by dose curve;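 also: potency is read from the fitted curve at half-maximal effect; potency for ATP loss meaning cytotoxicity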); settings: qHTS
In short: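 ATP luminescence (CellTiter-Glo) after 40 h compound exposure, 37 °C, HepG2, 1500 cells/well, complete medium. Normalized: DMSO = basal, 100 uM tamoxifen = 100% inhibition. AC50 via standard Hill equation.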

[5] = Cell Viability - SK-N-SH (AID 435; calls by dose curve; also: potency is read from the fitted curve at half-maximal effect); settings: SK-N-SH neuroblastoma cell viability qHTS
In short: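 CellTiter-Glo ATP luminescence, 20 min RT read; cells pre-plated 5 hr, compound 40 hr at 37 °C, 1500 cells/well, complete medium. Normalized DMSO = 0, 100 uM tamoxifen = 100% inhibition; Hill-fit AC50.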

[6] = biological target: Mitogen-activated protein kinase 10 (Mus musculus) (UniProt Q61831); experiment: JNK3 AlphaScreen Assay (AID 530; active = well fitted curve in either direction with a large enough effect, not every such curve was filed as active;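 also: kinase came from lysate of stimulated human HepG2 cells; signal reports phosphorylation of biotinylated GST-cJun 1-79 at Ser73 with 10 µM ATP; % is scaled to controls: 0 for no effect and ±100 for the full control effect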); settings: JNK3 lysate, c-Jun phosphorylation; series mostly up to 57.1 µM
In short: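 qHTS format: compounds tested as titrations against IL-1beta/TNF-alpha-activated HepG2 lysate JNK3 with biotin-GST-cJun substrate and 10 uM ATP at room temperature. Loss of anti-phospho-cJun AlphaScreen signal indicates inhibition.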

[7] = Cell Viability - N2a (AID 540); settings: N2a mouse neuroblastoma cell viability; activity change, negative = cytotoxicity: at 92.2 µM (top of the series);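 also: plate controls were DMSO alone for no effect and tamoxifen control for full effect; nearly all actives have a fitted effect of over 45% in size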
In short: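 Mouse neuroblastoma N2a cells (1500/well) were preincubated 5 hr at 37 °C, then exposed to compounds for 40 hr at 37 °C in complete medium. Viability was read as intracellular ATP by CellTiter-Glo luminescence; AC50 from Hill fits.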

[8] = Cell Viability - NIH 3T3 (AID 541); settings: NIH 3T3 cell viability, qHTS; activity change, negative = cytotoxicity: at 92.2 µM (top of the series);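 also: plate controls were DMSO alone for no effect and tamoxifen positive control for full effect; nearly all actives have a fitted effect of over 25% in size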
In short: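 NIH 3T3 mouse embryo fibroblasts (1000 cells/well) were plated in complete medium and treated with compound for 40 hr at 37 °C. Viability was read as intracellular ATP by CellTiter-Glo luminescence; AC50 values came from Hill-equation fits of concentration-response data.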

[9] = Cell Viability - HUV-EC-C (AID 542); settings: HUV-EC-C endothelial cell viability, qHTS; series mostly up to 92.2 µM; also: % is scaled to controls: 0 for no effect and ±100 for the full control effect; nearly all actives have a fitted effect of over 35% in size
In short: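 HUV-EC-C normal human vascular endothelial cells, 1000 cells/well, pre-incubated 5 hr at 37 °C, then exposed to compounds for 40 hr at 37 °C in complete medium. Viability measured as intracellular ATP by CellTiter-Glo luminescence; AC50 from Hill fits.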

[10] = Cell Viability - H-4-II-E (AID 543); settings: H-4-II-E rat hepatoma viability; series mostly up to 92.2 µM; also: % is scaled to controls: 0 for no effect and ±100 for the full control effect; nearly all actives have a fitted effect of over 35% in size
In short: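 Rat hepatoma H-4-II-E cells (1500/well) were plated, incubated 5 hr at 37 °C, then exposed to compounds for 40 hr at 37 °C. Cellular ATP was read by CellTiter-Glo luminescence; AC50 came from Hill-equation fits of concentration-response data.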

[11] = Cell Viability - SH-SY5Y (AID 544); settings: SH-SY5Y neuroblastoma cell viability; viability change, negative = cytotoxic: at 92.2 µM (top of the series); also: nearly all actives have a fitted effect of over 55% in size
In short: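 Human neuroblastoma SH-SY5Y cells (1500/well) in complete medium were exposed to compounds for 40 hr at 37 °C; intracellular ATP was then quantified by CellTiter-Glo luminescence after 20 min at room temperature. AC50 came from Hill-equation concentration-response fits.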

[12] = Cell Viability - Renal Proximal Tubule (AID 545); settings: renal proximal tubule cells viability, primary cells of rat origin; series mostly up to 91.7 µM; also: nearly all actives have a fitted effect of over 40% in size
In short: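 Rat kidney proximal tubule cells, freshly isolated; 1000 cells/well, 5 hr settle, compound 40 hr 37 °C. CellTiter-Glo 20 min RT, luminescence read. AC50 by standard Hill fit.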

[13] = Cell Viability - Mesenchymal (AID 546); settings: mesenchymal cells viability, qHTS; series mostly up to 91.7 µM;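 also: cells exposed to compound for 40 hours before reading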
In short: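 Human kidney mesenchymal cells from normal renal glomeruli, 1000 cells/well, rested 5 hr at 37 °C, then treated 40 hr at 37 °C in complete medium. Cellular ATP read by CellTiter-Glo luminescence; AC50 from Hill-equation fits.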

[14] = Cellular Toxicity (caspase-3) HepG2 (AID 654); settings: HepG2 caspase-3 activation, luminescence; series mostly up to 92.2 µM;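 also: cells exposed to compound for 16 hours before reading; 0% = DMSO alone and 100% = caspase signal from 100 µM tamoxifen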
In short: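 HepG2 cells (1500/well) in complete medium were treated with compounds for 16 hr at 37 °C. Caspase-3/7 activity was then read as luminescence from peptide-aminoluciferin cleavage. AC50 came from Hill fits, normalized to DMSO and 100 uM tamoxifen.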

[15] = Cellular Toxicity (caspase-3) Jurkat (AID 655); settings: Jurkat caspase-3 activation, luminescence; caspase-3 activation: at 92.2 µM (top of the series), DMSO = 0%, tamoxifen = 100%;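 also: cells exposed to compound for 16 h at 37 °C before reading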
In short: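 Luminescent caspase-3/7 readout (aminoluciferin substrate cleavage) in human T-cell leukemia Jurkat cells after 16 hr compound exposure. Concentration-response normalized to DMSO and 100 uM tamoxifen; AC50 by standard Hill equation.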

[16] = Cellular Toxicity (caspase-3) HUV-EC-C (AID 656); settings: HUV-EC-C cells, caspase-3 activation (apoptosis), vehicle = 0, 100 µM tamoxifen = 100%; series mostly up to 92.2 µM
In short: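 Luminescent caspase-3/7 activation (aminoluciferin substrate cleavage) in HUV-EC-C cells after 16 hr compound exposure, 37°C. Signal normalized to DMSO basal and 100 uM tamoxifen as 100%; AC50 from concentration-response fitted with the Hill equation.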

[17] = Cellular Toxicity (caspase-3) SHSY5Y (AID 657); settings: SH-SY5Y caspase-3 activation, DMSO zero, 10 µM staurosporine = 100%; series mostly up to 91.7 µM;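 also: cells exposed to compound for 16 hours at 37 °C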
In short: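 Luminescent caspase-3/7 readout (aminoluciferin release) in SH-SY5Y cells after 16 h compound exposure in complete medium. Activity scaled between DMSO basal and 10 uM staurosporine as 100%; concentration-response fitted to Hill equation for AC50.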

[18] = Cellular Toxicity (caspase-3) BJ (AID 658); settings: BJ fibroblasts, luminescence, normalized: DMSO 0%, staurosporine 100%; series mostly up to 91.7 µM;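 also: cells exposed to compound for 16 hours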
In short: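 BJ human foreskin fibroblasts, 1000 cells/well, treated 16 hours at 37 °C in complete medium; caspase 3/7 activity by Caspase-Glo luminescence after 1 hr at room temperature. Normalized to DMSO and 10 uM staurosporine; AC50 from Hill fits.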

[19] = Cellular Toxicity (caspase-3) MRC-5 (AID 659); settings: MRC-5 cells, luminescence, normalized: DMSO 0%, 10 µM staurosporine 100%; series mostly up to 91.7 µM;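 also: cells exposed to compound for 16 h at 37 °C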
In short: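 MRC-5 human normal lung fibroblasts, 1500 cells/well, treated 16 h at 37 °C in complete medium. Caspase 3/7 measured by Caspase-Glo luminescence after 1 h at room temperature. Normalized to DMSO and 10 uM staurosporine; AC50 from Hill fit.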

[20] = Cell Viability - MRC5 (AID 434; calls by dose curve;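 also: potency is read from the fitted curve at half-maximal effect; potency reflects cytotoxicity seen as loss of intracellular ATP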); settings: MRC5 lung fibroblast viability, qHTS
In short: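 MRC5 normal human lung fibroblasts, 1500 cells/well, exposed to compound for 40 hr at 37 C. Cellular ATP was read by CellTiter-Glo luminescence; data normalized to DMSO and 100 uM tamoxifen, with AC50 from Hill fits.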

C(=C/c1ccccc1)/c1ccccc1
inactive: Potency [1] > 92 µM | Potency [2] > 92 µM | Potency [3] > 92 µM | Potency [4] > 92 µM | Potency [5] > 92 µM | outcome [6] | activity change, negative = cytotoxicity [7] -0.717% | Potency [8] | Potency [9] | Potency [10] | Potency [11] | Potency [12] | Potency [13] | Potency [14] | caspase-3 activation [15] 0.745% | outcome [16] | outcome [17] | outcome [18] | outcome [19]

O=[N+]([O-])c1cccc(Cl)c1
inactive: Potency [1] > 92 µM | Potency [2] > 92 µM | Potency [3] > 92 µM | Potency [4] > 92 µM | Potency [5] > 92 µM | outcome [6] | activity change, negative = cytotoxicity [7] -8.23% | Potency [8] | Potency [9] | Potency [10] | Potency [11] | Potency [12] | Potency [13] | Potency [14] | caspase-3 activation [15] -3.2% | outcome [16] | outcome [17] | outcome [18] | outcome [19]

C[C@@H]1O[C@@H](O[C@@H]2[C@@H](O)[C@H](OCCc3ccc(O)c(O)c3)O[C@H](CO[C@@H]3O[C@H](CO)[C@@H](O)[C@H](O)[C@H]3O)[C@H]2OC(=O)/C=C/c2ccc(O)c(O)c2)[C@H](O)[C@H](O)[C@H]1O
inactive: Potency [1] > 92 µM | Potency [2] > 92 µM | Potency [3] > 92 µM | Potency [4] > 92 µM | Potency [5] > 92 µM | outcome [6] | activity change, negative = cytotoxicity [7] -12.1% | Potency [8] | Potency [9] | Potency [10] | Potency [11] | Potency [12] | Potency [14] | outcome [16] | outcome [17] | outcome [18] | outcome [19]

CCCCCCC=O
inactive: Potency [1] > 92 µM | Potency [2] > 92 µM | Potency [3] > 92 µM | Potency [4] > 92 µM | Potency [5] > 92 µM | outcome [6] | activity change, negative = cytotoxicity [7] -2.45% | Potency [8] | Potency [9] | Potency [10] | Potency [11] | Potency [12] | Potency [13] | Potency [14] | caspase-3 activation [15] 0.767% | outcome [16] | outcome [17] | outcome [18] | outcome [19]

CC(O)COC(C)(C)C (configuration not stated)
inactive: Potency [1] > 92 µM | Potency [2] > 92 µM | Potency [3] > 92 µM | Potency [4] > 92 µM | Potency [20] > 92 µM | outcome [6] | activity change, negative = cytotoxicity [7] 1.08% | Potency [9] | Potency [10] | Potency [11] | Potency [12] | Potency [13] | Potency [14] | caspase-3 activation [15] 0.633% | outcome [16] | outcome [18] | outcome [19]

CCC(C)O (configuration not stated)
inactive: Potency [1] > 92 µM | Potency [2] > 92 µM | Potency [3] > 92 µM | Potency [4] > 92 µM | outcome [6] | activity change, negative = cytotoxicity [7] -8.95% | Potency [8] | Potency [9] | Potency [10] | Potency [11] | Potency [12] | Potency [13] | Potency [14] | caspase-3 activation [15] 0.184% | outcome [16] | outcome [17] | outcome [18] | outcome [19]

CC(C)(O)CCC(C)(C)O
inactive: Potency [1] > 92 µM | Potency [2] > 92 µM | Potency [3] > 92 µM | Potency [4] > 92 µM | Potency [5] > 92 µM | outcome [6] | activity change, negative = cytotoxicity [7] 3.94% | Potency [8] | Potency [9] | Potency [11] | Potency [12] | Potency [13] | Potency [14] | caspase-3 activation [15] 0.189% | outcome [16] | outcome [17] | outcome [18]

CNC(=O)N(c1ccccc1)c1ccccc1
inactive: Potency [1] > 92 µM | Potency [2] > 92 µM | Potency [3] > 92 µM | Potency [4] > 92 µM | Potency [5] > 92 µM | outcome [6] | activity change, negative = cytotoxicity [7] -1.02% | Potency [8] | Potency [9] | Potency [10] | Potency [11] | Potency [12] | Potency [13] | Potency [14] | caspase-3 activation [15] 1.82% | outcome [17] | outcome [18] | outcome [19]

NC(=O)c1ccccc1[N+](=O)[O-]
inactive: Potency [1] > 92 µM | Potency [2] > 92 µM | Potency [3] > 92 µM | Potency [4] > 92 µM | Potency [20] > 92 µM | activity change, negative = cytotoxicity [7] -5.05% | Potency [8] | Potency [9] | Potency [11] | Potency [12] | Potency [13] | Potency [14] | caspase-3 activation [15] -0.0168% | outcome [16] | outcome [17] | outcome [19]

Cc1ccc(S(=O)(=O)NC2CCCCC2)cc1
inactive: Potency [1] > 92 µM | Potency [2] > 92 µM | Potency [3] > 92 µM | Potency [4] > 92 µM | Potency [5] > 92 µM | outcome [6] | activity change, negative = cytotoxicity [7] -19.2% | Potency [9] | Potency [10] | Potency [11] | Potency [12] | Potency [13] | Potency [14] | outcome [16] | outcome [17] | outcome [18] | outcome [19]

Cc1ccc(C)cc1
inactive: Potency [1] > 92 µM | Potency [2] > 92 µM | Potency [3] > 92 µM | Potency [4] > 92 µM | Potency [5] > 92 µM | outcome [6] | activity change, negative = cytotoxicity [7] -13.5% | Potency [8] | Potency [9] | Potency [10] | Potency [11] | Potency [12] | Potency [13] | Potency [14] | caspase-3 activation [15] 2.23% | outcome [17] | outcome [18] | outcome [19]

CC(=O)c1ccccn1
inactive: Potency [1] > 92 µM | Potency [2] > 92 µM | Potency [3] > 92 µM | Potency [4] > 92 µM | Potency [5] > 92 µM | activity change, negative = cytotoxicity [7] -1.85% | Potency [8] | Potency [9] | Potency [10] | Potency [11] | Potency [12] | Potency [13] | Potency [14] | caspase-3 activation [15] 12.2% | outcome [16] | outcome [17] | outcome [19]
